# Test results from PubChem BioAssay (NCATS).
# Where “and” joins values, the source holds several entries; their conditions need not be identical. Equal entries are not always repeated. Inconclusive results are not listed. Unmarked numbers belong to inactive results. Calls of active or inactive are those of the source. Calls come from the whole dose curve; as a rule, active = well fitted inhibition curve with a large enough effect; inconclusive = small, poorly fitted or top-dose-only effect; inactive = flat fitted curve, though single readings scatter.
# Legend:
# [1] = qHTS profiling for inhibitors of Plasmodium falciparum proliferation (AID 504749); note: nearly all actives have a fitted effect of over 60% in size;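 for activity, negative = inhibition: 0% = DMSO vehicle and full inhibition = artemisinin control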; details: P. falciparum in erythrocytes, SYBR Green DNA, 72 h
# Summary of the method: (§1)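 Parasite proliferation within erythrocytes, 72 h exposure. Endpoint: SYBR Green I fluorescence after overnight lysis at room temperature. Controls: 0.29 uM artemisinin, DMSO.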
# 3D7 = experiment: as above; details: P. falciparum in erythrocytes, SYBR Green DNA, 72 h; series mostly up to 28.7 µM
# Summary of the method: as §1
# 7G8 = experiment: as above; details: P. falciparum in erythrocytes, SYBR Green DNA, 72 h; series mostly up to 28.7 µM
# Summary of the method: as §1
# [2] = at 12.8 µM (top of the series), parasite line A
# [3] = at 12.8 µM (top of the series), parasite line B
# [4] = at 28.7 µM (top of the series), parasite line A
# [5] = at 28.7 µM (top of the series), parasite line B
# Potency is the fitted concentration of half-maximal effect.
smiles,measurement,setting,value
Cc1cc2c(cc1S(N)(=O)=O)S(=O)(=O)CCC2,"activity, negative = inhibition",[1]; [2],-1.89%
same,"activity, negative = inhibition",[1]; [3],2.51%
same,Potency,3D7,inactive
same,Potency,7G8,inactive
NCCNCCNCCN,"activity, negative = inhibition",[1]; [4],4.28%
same,"activity, negative = inhibition",[1]; [5],2.86%
same,Potency,3D7,inactive
same,Potency,7G8,inactive
CC(C)(C)C(=O)NCCCC(=O)O,"activity, negative = inhibition",[1]; [4],13.3%
same,"activity, negative = inhibition",[1]; [5],-4.47%
same,Potency,3D7,inactive
same,Potency,7G8,inactive
Nc1ccc(S(=O)(=O)Nc2nccs2)cc1,"activity, negative = inhibition",[1]; [4],1.04%
same,"activity, negative = inhibition",[1]; [5],-2.23%
same,Potency,3D7,inactive
same,Potency,7G8,inactive
O=C(O)CC(O)C(=O)O (stereo not given),"activity, negative = inhibition",[1]; [4],10.4%
same,"activity, negative = inhibition",[1]; [5],3.5%
same,Potency,3D7,inactive
same,Potency,7G8,inactive
CC(=O)Oc1ccc(C2(c3ccc(OC(C)=O)cc3)C(=O)Nc3ccccc32)cc1,"activity, negative = inhibition",[1]; [4],5.01% and 7.68%
same,"activity, negative = inhibition",[1]; [5],2.92% and 4.08%
same,Potency,3D7,inactive
same,Potency,7G8,inactive
O=C(O)c1ccccc1-c1ccc(C(F)(F)F)cc1,"activity, negative = inhibition",[1]; [4],11.3%
same,"activity, negative = inhibition",[1]; [5],19.8%
same,Potency,3D7,inactive
same,Potency,7G8,inactive
Nc1ccc(S(=O)(=O)Nc2ccccc2)cc1,"activity, negative = inhibition",[1]; [4],-9.52%
same,"activity, negative = inhibition",[1]; [5],11.6%
same,Potency,3D7,inactive
same,Potency,7G8,inactive
Cc1cc(CC(=O)O)n(C)c1C(=O)c1ccc(Cl)cc1,"activity, negative = inhibition",[1]; [4],-8.03% and -6.63%
same,"activity, negative = inhibition",[1]; [5],-3.67% and -0.286%
same,Potency,3D7,inactive
same,Potency,7G8,inactive
COCCOC(=O)C1=C(C)NC(C)=C(C(=O)OC/C=C/c2ccccc2)C1c1cccc([N+](=O)[O-])c1 (stereo not given),Potency,3D7,12.6 µM (active)
same,Potency,7G8,7.94 µM (active)
CSc1ccc2c(c1)C(N1CCN(C)CC1)Cc1ccccc1S2 (stereo not given),Potency,7G8,10 µM (active)
OCc1cc(C(O)CNCCCCCCOCCCCc2ccccc2)ccc1O (stereo not given),"activity, negative = inhibition",[1]; [5],-10.7%
same,Potency,3D7,inactive
CSc1ccc2c(c1)N(CCC1CCCCN1C)c1ccccc1S2 (stereo not given),Potency,7G8,5.62 µM (active)
CC(C)(C)C(=O)C(Oc1ccc(Cl)cc1)n1ccnc1 (stereo not given),Potency,3D7,10 µM (active)
same,Potency,7G8,7.94 µM (active)
Nc1ccc(S(=O)(=O)Nc2ccc(Cl)nn2)cc1,Potency,3D7,inactive
same,Potency,7G8,inactive
OCCN1CCN(CCCN2c3ccccc3Sc3ccc(Cl)cc32)CC1,Potency,7G8,4.47 µM (active)
O=C(O)COc1nn(Cc2ccccc2)c2ccccc12,"activity, negative = inhibition",[1]; [4],1.43%
same,"activity, negative = inhibition",[1]; [5],10.4%
same,Potency,3D7,inactive
same,Potency,7G8,inactive
O=C1NS(=O)(=O)c2ccccc21,"activity, negative = inhibition",[1]; [4],2.53%
same,Potency,3D7,inactive
same,Potency,7G8,inactive
O=c1cc[nH]c(=O)[nH]1,"activity, negative = inhibition",[1]; [4],9.07%
same,"activity, negative = inhibition",[1]; [5],2.41%
same,Potency,3D7,inactive
same,Potency,7G8,inactive
CCCCN(CCCC)CCCOC(=O)c1ccc(N)cc1,"activity, negative = inhibition",[1]; [2],-10.5%
same,"activity, negative = inhibition",[1]; [3],3.88%
same,Potency,3D7,inactive
same,Potency,7G8,inactive
Cc1cc(N)c2ccccc2[n+]1CCCCCCCCCC[n+]1c(C)cc(N)c2ccccc21,Potency,[1]; parasite line B,14.1 µM (active)
same,Potency,3D7,0.708 µM (active)
same,Potency,7G8,0.0355 µM (active)
CC(C)(C)NCC(O)COc1ccc(NC(=O)NC2CCCCC2)cc1 (stereo not given),"activity, negative = inhibition",[1]; [5],2.44%
same,Potency,3D7,inactive
[O-][n+]1cccc(CO)c1,"activity, negative = inhibition",[1]; [4],-0.247%
same,"activity, negative = inhibition",[1]; [5],11.6%
same,Potency,3D7,inactive
same,Potency,7G8,inactive
CC(C(O)c1ccc(O)cc1)N1CCC(Cc2ccccc2)CC1 (stereo not given),Potency,7G8,8.91 µM (active)
Oc1ccc(C(O)CNCCCCCCNCC(O)c2ccc(O)c(O)c2)cc1O (stereo not given),Potency,7G8,3.55 µM (active)
O=c1[nH]c(=O)c2[nH]c(=O)[nH]c2[nH]1,"activity, negative = inhibition",[1]; [4],-3.55%
same,"activity, negative = inhibition",[1]; [5],2.26%
same,Potency,3D7,inactive
same,Potency,7G8,inactive
CCCc1c(OCCCCc2nn[nH]n2)ccc(C(C)=O)c1O,"activity, negative = inhibition",[1]; [5],-24.5%
same,Potency,3D7,inactive
same,Potency,7G8,12.6 µM (active)
Cc1ccc2nc(N)[nH]c(=O)c2c1Sc1ccncc1,Potency,[1]; parasite line A,7.94 µM (active)
same,Potency,[1]; parasite line B,11.2 µM (active)
same,Potency,7G8,5.62 µM (active)
C[C@]12C[C@H](O)[C@H]3[C@@H](CCC4=CC(=O)CC[C@@]43C)[C@@H]1CC[C@@H]2C(=O)CO,Potency,3D7,inactive
same,Potency,7G8,inactive
CCC(=O)c1ccc(O)cc1,"activity, negative = inhibition",[1]; [4],12.2%
same,"activity, negative = inhibition",[1]; [5],2.42%
same,Potency,3D7,inactive
same,Potency,7G8,inactive
CCCCC(CC)COC(=O)c1ccccc1O (stereo not given),"activity, negative = inhibition",[1]; [4],5.45%
same,"activity, negative = inhibition",[1]; [5],-0.719%
same,Potency,3D7,inactive
same,Potency,7G8,inactive
Nc1ccc(S(=O)(=O)NC(=O)c2ccccc2)cc1,"activity, negative = inhibition",[1]; [2],10.4%
same,"activity, negative = inhibition",[1]; [3],13.1%
same,Potency,3D7,inactive
same,Potency,7G8,inactive
CN1CCN(C2Cc3ccccc3Sc3ccc(Cl)cc32)CC1 (stereo not given),"activity, negative = inhibition",[1]; [4],-18.4%
same,"activity, negative = inhibition",[1]; [5],-6.83%
same,Potency,3D7,inactive
same,Potency,7G8,8.91 µM (active)
Cc1cccc(Nc2cc(Cl)nc(SCC(=O)O)n2)c1C,"activity, negative = inhibition",[1]; [4],11.5%
same,"activity, negative = inhibition",[1]; [5],13.9%
same,Potency,3D7,inactive
same,Potency,7G8,inactive
CN(C)CCCN1c2ccccc2Sc2ccc(Cl)cc21,Potency,7G8,10 µM (active)
[Cl][In]([Cl])[Cl],"activity, negative = inhibition",[1]; [4],-23.4%
same,"activity, negative = inhibition",[1]; [5],-19.4%
same,Potency,7G8,2 µM (active)
NC(=O)N/N=C/c1ccc([N+](=O)[O-])o1,Potency,[1]; parasite line A,12.6 µM (active)
same,Potency,3D7,8.91 µM (active)
same,Potency,7G8,10 µM (active)
CN1CCC[C@@H]1Cc1c[nH]c2ccc(CCS(=O)(=O)c3ccccc3)cc12,"activity, negative = inhibition",[1]; [4],-0.0666%
same,"activity, negative = inhibition",[1]; [5],-10.1%
same,Potency,3D7,inactive
same,Potency,7G8,6.31 µM (active)
CN(C)CCN(Cc1ccccc1)c1ccccn1,"activity, negative = inhibition",[1]; [4],-2.14%
same,"activity, negative = inhibition",[1]; [5],9.22%
same,Potency,3D7,inactive
same,Potency,7G8,inactive
